In PubChem BioAssay (NCATS):
Records with an inconclusive call do not appear. Active and inactive are the calls of the source. The call rests on the fitted dose curve; in most records, active means well fitted cell-killing curve with a large enough effect; inconclusive means small, poorly fitted or top-dose-only effect, or effect the other way; inactive means flat fitted curve, though single readings scatter.

Legend:
Test in all cases: Primary qHTS to identify gynecologic anti-cancer compounds using libraries of approved drugs and bioactive compounds (AID 1345084); further: nearly all actives have a fitted effect of over 55% in size
C33A = conditions: Gynecologic cancer cell panel viability, ATPlite luminescence, 48 h; series mostly up to 57.5 µM
In short: (§1)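 Five-concentration response, 48 h; readout is ATP-driven luciferase luminescence.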

CAOV3 = conditions: Gynecologic cancer cell panel viability, ATPlite luminescence, 48 h; series mostly up to 57.5 µM
In short: as §1

CASKI = conditions: Gynecologic cancer cell panel viability, ATPlite luminescence, 48 h; series mostly up to 57.5 µM
In short: as §1

Es-2 = conditions: Gynecologic cancer cell panel viability, ATPlite luminescence, 48 h; series mostly up to 57.5 µM
In short: as §1

HeLa = conditions: Gynecologic cancer cell panel viability, ATPlite luminescence, 48 h; series mostly up to 57.5 µM
In short: as §1

Hek293T = conditions: Gynecologic cancer cell panel viability, ATPlite luminescence, 48 h, control line for the selectivity index; series mostly up to 57.5 µM
In short: as §1

JEG-3 = conditions: Gynecologic cancer cell panel viability, ATPlite luminescence, 48 h; series mostly up to 57.5 µM
In short: as §1

OV90 = conditions: Gynecologic cancer cell panel viability, ATPlite luminescence, 48 h; series mostly up to 57.5 µM
In short: as §1

PA-1 = conditions: Gynecologic cancer cell panel viability, ATPlite luminescence, 48 h; series mostly up to 57.5 µM
In short: as §1

SKOV3 = conditions: Gynecologic cancer cell panel viability, ATPlite luminescence, 48 h; series mostly up to 57.5 µM
In short: as §1

Tov-21-G = conditions: Gynecologic cancer cell panel viability, ATPlite luminescence, 48 h; series mostly up to 57.5 µM
In short: as §1

Tov112D = conditions: Gynecologic cancer cell panel viability, ATPlite luminescence, 48 h; series mostly up to 57.5 µM
In short: as §1
On the % scale 0 is the no-effect control and ±100 the full control effect.

COC1CC(=O)C23C(=O)NC(CC(C)C)C2C(C)C(C)=CC3/C=C(\C)CCCC1O (centres undefined)
inactive: Potency (C33A) | Potency (CAOV3) | Potency (CASKI) | Potency (Es-2) | Potency (HeLa) | Potency (Hek293T) | Potency (JEG-3) | Potency (OV90) | Potency (PA-1) | Potency (SKOV3) | Potency (Tov-21-G) | Potency (Tov112D)

COc1ccc(S(=O)(=O)Nc2cc(Cl)cc(Cl)c2OC)cc1N1CCNCC1
inactive: Potency (C33A) | Potency (CAOV3) | Potency (CASKI) | Potency (Es-2) | Potency (HeLa) | Potency (Hek293T) | Potency (JEG-3) | Potency (OV90) | Potency (PA-1) | Potency (SKOV3) | Potency (Tov-21-G) | Potency (Tov112D)

CCN1CCC[C@@H]1CNC(=O)c1ccc2c(c1)NC(=O)c1cccc(C)c1S2
inactive: Potency (C33A) | Potency (CAOV3) | Potency (CASKI) | Potency (Es-2) | Potency (HeLa) | Potency (Hek293T) | Potency (JEG-3) | Potency (OV90) | Potency (PA-1) | Potency (SKOV3) | Potency (Tov-21-G) | Potency (Tov112D)

Cc1cn2c(n1)Cc1ccc(Cl)cc1C(c1ccc(N)cc1)=N2
inactive: Potency (C33A) | Potency (CAOV3) | Potency (CASKI) | Potency (Es-2) | Potency (HeLa) | Potency (Hek293T) | Potency (JEG-3) | Potency (OV90) | Potency (PA-1) | Potency (SKOV3) | Potency (Tov-21-G) | Potency (Tov112D)

CC(C)NC(=O)N1CC[C@H](N=C2Nc3cc(F)ccc3N(CC(F)F)c3ccc(Cl)cc32)C1
inactive: activity change, negative = cytotoxicity (C33A) 7.02% [at 11.6 µM] | activity change, negative = cytotoxicity (CAOV3) -26.1% [at 11.6 µM] | activity change, negative = cytotoxicity (CASKI) -4.9% [at 11.6 µM] | activity change, negative = cytotoxicity (Es-2) 5.14% [at 11.6 µM] | activity change, negative = cytotoxicity (HeLa) -4.91% [at 11.6 µM] | activity change, negative = cytotoxicity (Hek293T) 1.3% [at 11.6 µM] | activity change, negative = cytotoxicity (JEG-3) 13.8% [at 11.6 µM] | activity change, negative = cytotoxicity (OV90) 1.89% [at 11.6 µM] | activity change, negative = cytotoxicity (PA-1) -24.1% [at 11.6 µM] | activity change, negative = cytotoxicity (SKOV3) 18.3% [at 11.6 µM] | activity change, negative = cytotoxicity (Tov-21-G) -31.2% [at 11.6 µM] | activity change, negative = cytotoxicity (Tov112D) -4.53% [at 11.6 µM]

O=C(NCCN1CCN(c2cccc3ccc(O)cc23)CC1)c1ccc(F)cc1
inactive: Potency (C33A) | Potency (CAOV3) | Potency (CASKI) | Potency (Es-2) | Potency (HeLa) | Potency (Hek293T) | Potency (JEG-3) | Potency (OV90) | Potency (PA-1) | Potency (SKOV3) | Potency (Tov-21-G) | Potency (Tov112D)

COC(=O)c1ccnc(-c2cc(C(=O)Nc3ccc(C4(N)CC4)cc3)ccn2)c1
inactive: Potency (C33A) | Potency (CAOV3) | Potency (CASKI) | Potency (Es-2) | Potency (HeLa) | Potency (Hek293T) | Potency (JEG-3) | Potency (OV90) | Potency (PA-1) | Potency (SKOV3) | Potency (Tov-21-G) | Potency (Tov112D)

C=C1C(OC2OC(CO)C(O)C(O)C2O)CC2C(C)(C)C(O)CCC2(C)C1CC/C(C)=C\COC(=O)CC(=O)O (centres undefined)
inactive: Potency (C33A) | Potency (CAOV3) | Potency (CASKI) | Potency (Es-2) | Potency (HeLa) | Potency (Hek293T) | Potency (JEG-3) | Potency (OV90) | Potency (PA-1) | Potency (SKOV3) | Potency (Tov-21-G) | Potency (Tov112D)

OC(CC1c2ccccc2-c2cncn21)C1CCCCC1 (centres undefined)
inactive: Potency (C33A) | Potency (CAOV3) | Potency (CASKI) | Potency (Es-2) | Potency (HeLa) | Potency (Hek293T) | Potency (JEG-3) | Potency (OV90) | Potency (PA-1) | Potency (SKOV3) | Potency (Tov-21-G) | Potency (Tov112D)

COC(=O)/C=C/C=C/C(=O)OC1C=C2COC(=O)C2(O)C2(C)CCCC(C)(C)C12 (centres undefined)
inactive: Potency (C33A) | Potency (CAOV3) | Potency (CASKI) | Potency (Es-2) | Potency (HeLa) | Potency (Hek293T) | Potency (JEG-3) | Potency (OV90) | Potency (PA-1) | Potency (SKOV3) | Potency (Tov-21-G) | Potency (Tov112D)

O[C@@](Cc1ncc(CC2(C(F)(F)F)CC2)[nH]1)(c1ccc(-n2cccn2)cc1)C(F)(F)F
inactive: Potency (C33A) | Potency (CAOV3) | Potency (CASKI) | Potency (Es-2) | Potency (HeLa) | Potency (Hek293T) | Potency (JEG-3) | Potency (OV90) | Potency (PA-1) | Potency (SKOV3) | Potency (Tov-21-G) | Potency (Tov112D)

CC1(C)CCCC2(C)C1C(=O)C=C(C(=O)O)C2(O)C(=O)O (centres undefined)
inactive: Potency (C33A) | Potency (CAOV3) | Potency (CASKI) | Potency (Es-2) | Potency (HeLa) | Potency (Hek293T) | Potency (JEG-3) | Potency (OV90) | Potency (PA-1) | Potency (SKOV3) | Potency (Tov-21-G) | Potency (Tov112D)

O=C(NCC(=O)N1CCCC1)Nc1ccc2cnccc2c1
inactive: Potency (C33A) | Potency (CAOV3) | Potency (CASKI) | Potency (Es-2) | Potency (HeLa) | Potency (Hek293T) | Potency (JEG-3) | Potency (OV90) | Potency (PA-1) | Potency (SKOV3) | Potency (Tov-21-G) | Potency (Tov112D)

COc1cc2c(cc1O)C1(Cc3ccc4c(c3C1O)OCO4)[N+](C)([O-])CC2 (centres undefined)
inactive: Potency (C33A) | Potency (CAOV3) | Potency (CASKI) | Potency (Es-2) | Potency (HeLa) | Potency (Hek293T) | Potency (JEG-3) | Potency (OV90) | Potency (PA-1) | Potency (SKOV3) | Potency (Tov-21-G) | Potency (Tov112D)

CC(=O)O[C@H]1C[C@@](O)(C(C)C)[C@@H]2[C@@H](OC(=O)c3ccc(O)cc3)CC(C)=CC[C@@]12C
inactive: Potency (C33A) | Potency (CAOV3) | Potency (CASKI) | Potency (Es-2) | Potency (HeLa) | Potency (Hek293T) | Potency (JEG-3) | Potency (OV90) | Potency (PA-1) | Potency (SKOV3) | Potency (Tov-21-G) | Potency (Tov112D)

O=c1cc(N2CCN(c3cccc(C(F)(F)F)c3)CC2)[nH]c(=O)n1C1CCCCC1
inactive: Potency (C33A) | Potency (CAOV3) | Potency (CASKI) | Potency (Es-2) | Potency (HeLa) | Potency (Hek293T) | Potency (JEG-3) | Potency (OV90) | Potency (PA-1) | Potency (SKOV3) | Potency (Tov-21-G) | Potency (Tov112D)

COc1ccncc1C(=O)NC(=O)Nc1ccc(-c2ccccc2)c(C(F)(F)F)c1
inactive: Potency (C33A) | Potency (CAOV3) | Potency (CASKI) | Potency (Es-2) | Potency (HeLa) | Potency (Hek293T) | Potency (JEG-3) | Potency (OV90) | Potency (PA-1) | Potency (SKOV3) | Potency (Tov-21-G) | Potency (Tov112D)
